# In the library only some 19% were active in any assay of this set; here they are far more common.
# TDP1 cell CPT: DT40-hTDP1 cell growth loss with CPT; 420,000 tested, 12% active; AID 686979; Potency, µM (series often up to 46.2 µM), without a hit: at the highest dose activity change, negative = growth inhibition, most hits filed as inhibitors; chicken DT40 Tdp1-/-;hTDP1 cells + 20 nM CPT, ATP luminescence, 48 h; note: potency is the fitted concentration of half-maximal effect; % is set by controls: 0 for no effect and ±100 for the full control effect; nearly all actives have a fitted effect of over 55% in size
#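 Cell growth measured by CellTiter-Glo luminescence after a minimum 48 h, 37 C compound exposure with 20 nM CPT in Tdp1-knockout DT40 cells stably expressing hTDP1, seeded 400/well; qHTS titration format.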
# DT40 TDP1 no CPT: qHTS for Inhibitors of human tyrosyl-DNA phosphodiesterase 1 (TDP1): qHTS in cells in absence of CPT; DT40 Tdp1-/- hTDP1 cells, no CPT, ATP luminescence, 48 h; Potency, µM (doses to about 46.2 µM), without a hit: top-dose activity change, negative = growth inhibition, hits mostly inhibitors; 420,000 tested, 15% active; AID 686978, 2013; note: potency is the fitted concentration of half-maximal effect; % is set by controls: 0 for no effect and ±100 for the full control effect; nearly all actives have a fitted effect of over 55% in size
#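 Seeded 400 DT40-hTDP1 cells/well (vehicle DMSO, no 20 nM CPT); pinned compounds; ≥48 hr at 37 °C; CellTiter-Glo luminescence as viability measure.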
# IL-1B inflam inh: blocks inflammasome-driven IL-1 beta release. activity change, % at 57.5 µM. 360,000 tested, 4.7% active. THP-1 LPS/ATP IL-1B secretion, AlphaLISA, 16 h; active compounds read low. AID 743279; in the data active = activity change below about -50%; inconclusive = mostly about -30% to -49%; note: % is set by controls: 0 for no effect and ±100 for the full control effect
#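 Secreted IL-1B measured by AlphaLISA bead assay after 16 h compound exposure of THP-1 cells; compounds (final up to 57.5 uM) added 1 h before LPS (250 ng/mL) and ATP (1.25 mM) stimulation; lower signal means less secretion.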
# ASM inhibitor: human S-ASM enzyme inhibition | 340,000 tested, 0.006% active | Potency, µM (top dose mostly 57.5 µM), for inactives: top-dose activity change, negative = inhibition, actives largely listed as inhibitors | placental ASM, HMU-PC fluorogenic substrate, 60 min | AID 504937 | P17405; note: potency is the fitted concentration of half-maximal effect
# Target sequence (P17405 47-631 limits assumed): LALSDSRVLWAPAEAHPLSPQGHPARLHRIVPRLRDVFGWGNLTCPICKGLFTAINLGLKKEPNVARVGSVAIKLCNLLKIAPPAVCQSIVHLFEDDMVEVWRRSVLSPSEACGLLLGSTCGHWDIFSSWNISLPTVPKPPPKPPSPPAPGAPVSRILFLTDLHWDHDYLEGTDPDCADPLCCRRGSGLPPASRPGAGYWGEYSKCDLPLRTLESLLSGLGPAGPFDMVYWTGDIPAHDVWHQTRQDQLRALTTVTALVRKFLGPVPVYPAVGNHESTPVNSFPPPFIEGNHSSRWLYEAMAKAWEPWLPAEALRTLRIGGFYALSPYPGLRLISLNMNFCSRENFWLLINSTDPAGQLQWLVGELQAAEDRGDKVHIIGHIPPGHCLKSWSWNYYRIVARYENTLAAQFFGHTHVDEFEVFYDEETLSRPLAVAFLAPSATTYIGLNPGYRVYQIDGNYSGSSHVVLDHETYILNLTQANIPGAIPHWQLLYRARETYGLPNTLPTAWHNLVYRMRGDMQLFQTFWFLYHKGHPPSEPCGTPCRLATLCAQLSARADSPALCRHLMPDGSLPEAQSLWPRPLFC
#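 Human placenta-derived ASM preincubated with compound 10 min at room temperature, then reacted with 9 uM (final) fluorogenic HMU-PC substrate for 60 min at 37 C. Stop solution raises pH to 10; fluorescence read at Ex 386/Em 447 nm.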
# TGFb inhibitor: blocks TGF-b signaling; 410,000 tested, 1.2% active; AID 588855; Potency, µM (series often up to 46.1 µM), for inactives: at the top dose activity, negative = inhibition, usual class: inhibitors; HepG2 CAGA-GFP TGF-b/SMAD3 reporter, GFP fluorescence, 18 h; TGF-beta stimulated, 500 pg/mL final; note: potency is the fitted concentration of half-maximal effect; % is set by controls: 0 for no effect and ±100 for the full control effect; nearly all actives have a fitted effect of over 65% in size
#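 First, reporter cells (HEPG2 CAGA-GFP) rested 2 h at 37 degrees C. Next, compounds were pinned in and TGF-beta added to 500 pg/mL final. After 18 h, GFP was imaged per cell and summed per well.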
# HepG2 tox: counter-screen for TGF-b inhibitors: cytotoxicity in HepG2 cells; 410,000 tested, 0.76% active; HepG2 CAGA-GFP viability, ATP luminescence, 18 h; Potency, µM (doses to about 46.1 µM), for the others: at the top dose activity change, negative = cytotoxicity, most hits filed as cytotoxic; AID 588856; note: potency is the fitted concentration of half-maximal effect
#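 HepG2 CAGA-GFP cells (1000/well, DMEM with 1% FBS) received compound, then TGF-beta at 500 pg/mL final, and were incubated 18 hours at 37 degrees C. Viability was read by CellTiter-Glo luminescence. Media-only wells were set as complete cell-killing and DMSO as no toxicity.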
# * = called active by the depositor; ? = inconclusive; . = no result shown. Unless noted, calls come from the whole dose curve; as a rule, active = well fitted curve in the direction sought with a large enough effect; inconclusive = small, poorly fitted or top-dose-only effect, or another doubt; inactive = no such curve, though single readings can be large; an effect the other way counts as inactive or inconclusive.
SMILES,TDP1 cell CPT,DT40 TDP1 no CPT,IL-1B inflam inh,ASM inhibitor,TGFb inhibitor,HepG2 tox
Cc1ccc(C(=O)Nc2nc(C(N)C(C)C)cs2)cc1 (configuration not stated),?,16.4µM*,?,.,-1.0%,-30.3%
NCCCn1c(C(=O)c2ccc(Cl)cc2)c2ccc(C(F)(F)F)cc2[n+]1[O-],?,?,-21.7,-1.5%,18.2%,-46.3%
CC(=O)c1cccc(Nc2cc(C)nc3ccc(C)cc23)c1,?,?,-5.9,-0.1%,?,-29.5%
O=[N+]([O-])c1cccc(-c2ccc(/C=N/NC(=S)Nc3ccccc3)o2)c1,-14.4%,-24.4%,3.5,-13.6%,-9.2%,-10.9%
COc1ccc(CNC(=O)C[C@H]2C(=O)N(CCc3ccccc3)C[C@@H]2Cc2ccccc2)cc1,16.4µM*,22.4µM*,?,-4.6%,-36.8%,-5.4%
CCNC(=S)Nc1cccc(S(=O)(=O)NC2=NCCC2)c1,19.3%,1.4%,2.3,2.2%,29.4%,-21.0%
CCn1cc(C(=O)NCCc2ccc(C)cc2)c(=O)c2cc(S(=O)(=O)N3CCC(C)CC3)ccc21,?,?,.,.,-18.7%,-14.1%
CCN(C(=O)Cn1cc(S(=O)(=O)Cc2ccccc2Cl)c2ccccc21)c1ccccc1,16.4µM*,23.1µM*,.,.,-9.3%,-18.9%
Oc1ccc(Br)cc1-c1cc(-c2ccccc2)n[nH]1,?,?,-2.0,-7.0%,0.0%,-40.9%
S=C(Nc1ccc(Oc2ccccc2)cc1)NC1CCCCCC1,20.6µM*,23.1µM*,-75.9*,1.9%,?,3.0%
CC(C)c1ccc(NS(=O)(=O)c2ccc3[nH]cc(C(=O)NC4CCCCC4)c(=O)c3c2)cc1,?,?,.,.,?,-109.3%
CCn1c(=O)c2ccccc2n2c(SCC(N)=O)nnc12,-0.1%,1.3%,-0.5,-1.8%,4.0%,2.2%
COc1cc2cc(C(c3nnnn3C(C)(C)C)N3CCc4ccccc4C3)c(=O)[nH]c2cc1OC (configuration not stated),18.4µM*,?,-17.8,86.9%,-7.1%,-31.5%
CCN1CCN(c2cc(C)c3cc(NC(=O)/C=C/c4ccc(OCCC(C)C)cc4)ccc3n2)CC1,4.61µM*,4.11µM*,.,.,32.7%,-4.7%
CC(=O)Nc1ccc(/C=C/c2nc(-c3ccccc3O)n[nH]2)cc1,?,29.1µM*,1.6,-0.4%,-10.3%,-3.9%
CCN(CC)S(=O)(=O)c1cccc(C(=O)NC(C(=O)NNC(=O)c2ccccc2F)C(C)C)c1 (configuration not stated),?,?,0.0,3.1%,-28.2%,2.6%
Cc1[nH]c2ccccc2c1C(O)CN1CCC2(CC1)OCCO2 (configuration not stated),?,16.4µM*,0.0,0.2%,0.0%,-14.5%
c1cc(-c2cc3cc4c(cc3cn2)OCO4)cs1,14.6µM*,?,26.9,4.0%,-15.5%,8.1%
Clc1ccc(Cn2ncc3c(N4CCOCC4)ncnc32)cc1,?,23.1µM*,-11.2,-0.3%,-37.5%,-3.8%
O=C(CSC1=Nc2ccccc2N=C(c2ccc(F)cc2)C1)Nc1ccccc1,?,?,.,.,?,-2.4%
O=C(NC1CCCCC1)c1ccc2c(c1)sc1nc(-c3ccccc3)cn12,?,10.3µM*,.,.,-29.4%,-38.7%
COC(=O)CCN(C1CCCCC1)S(=O)(=O)c1ccc(S(=O)(=O)N2CCCCC2)cc1,29.1µM*,12.6µM*,-13.1,3.8%,2.9%,-1.3%
CCc1ccc(N=C2NC(=O)/C(=C/c3cc(Br)c(OCC(=O)O)c(OC)c3)S2)cc1,-9.9%,-1.9%,35.7,15.1%,1.4%,-11.4%

# Assay outcomes deposited in PubChem by National Center for Advancing Translational Sciences (NCATS).
